Only some compounds are listed: those with a hit (about 0.4% of all), similar ones and a draw of the others.
GLA spleen mod = inhibitors or activators of human alpha-galactosidase in spleen homogenate; P06280; human spleen homogenate, 4MU-alpha-Gal fluorescence, 40 min; Potency, µM (titrated, usually from 80 µM), actives largely listed as inhibitors; hit rate 0.008% among 240,000
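Inhibition or activation of alpha-galactosidase in human spleen homogenate is scored by 4-MU fluorescence after 40 min at 37C, pH 5.0, with 1 mM substrate. AC50s come from concentration-response fitted to the Hill equation.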
GAA inh = blocks human lysosomal alpha-glucosidase; Potency, µM (series often up to 76.9 µM), usual class: inhibitors; AID 1466; hit rate 0.005% among 200,000; P10253; purified human GAA, 4-MU-alpha-glucoside fluorescence
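Compounds are titrated up to 77 uM against 4 nM human enzyme. Substrate 4-methylumbelliferyl-alpha-D-pyranoside (400 uM) reacts 20 min at room temperature in pH 5.0 buffer; liberated 4-methylumbelliferone is read at 440 nm.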
GAA glycogen mod = inhibitors or activators of human alpha-glucosidase glycogen cleavage | P10253 | recombinant GAA, glycogen substrate, Amplex Red glucose oxidase fluorescence | Potency, µM (top dose mostly 76.4 µM), usual class: inhibitors | hit rate 0.38% among 300,000;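 also: the screen sought inhibitors and activators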
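Natural-substrate format: glycogen cleavage by 4 nM human enzyme, glucose read by Amplex Red coupling (Ex 573, Em 610 nm). Normalized to enzyme and no-enzyme controls.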
GAA spleen mod = inhibits or activates alpha-glucosidase in human spleen homogenate. P10253. hit rate 0.006% among 240,000. Potency, µM (titrated, usually from 79.9 µM), usual class: inhibitors. human spleen homogenate, 4-MU-alpha-glucoside fluorescence
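Human spleen homogenate (1 ug) with 4-methylumbelliferyl-alpha-D-glucopyranoside (1 mM final) in 50 mM citrate/phosphate pH 5.0, 0.01% Tween-20; 40 min at 37 C. Stopped at pH 10; 4-MU fluorescence Ex 365/Em 440 nm; AC50 by Hill fit.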
GLA inh pH 4.5 = alpha-galactosidase A (human) inhibition, pH 4.5 | P06280 | purified enzyme, 4-MU-alpha-Gal fluorescence, pH 4.5 | 230,000 tested, under 10 active | activity change, negative = inhibition, % at 105 µM
Target sequence (P06280 whole entry, looked up): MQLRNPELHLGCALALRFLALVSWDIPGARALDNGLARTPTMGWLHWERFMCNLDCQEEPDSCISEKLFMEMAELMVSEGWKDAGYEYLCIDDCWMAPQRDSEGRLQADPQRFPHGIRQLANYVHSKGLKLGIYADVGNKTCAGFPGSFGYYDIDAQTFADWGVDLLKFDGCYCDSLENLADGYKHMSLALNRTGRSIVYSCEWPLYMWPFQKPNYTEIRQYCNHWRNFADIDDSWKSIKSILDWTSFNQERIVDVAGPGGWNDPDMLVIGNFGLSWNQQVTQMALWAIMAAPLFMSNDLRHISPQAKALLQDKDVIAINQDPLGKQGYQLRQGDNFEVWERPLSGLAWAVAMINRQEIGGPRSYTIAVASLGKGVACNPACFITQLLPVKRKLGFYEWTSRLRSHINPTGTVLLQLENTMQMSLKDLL
Large screens that a line does not name were inactive; ! = a repeat was not active. Calls follow the shape of the dose curve; as a rule, active = well fitted curve in the direction sought with a large enough effect; inconclusive = small, poorly fitted or top-dose-only effect, or another doubt; inactive = no such curve, though single readings can be large; an effect the other way counts as inactive or inconclusive.

O=C(Nc1ccc(OCC(=O)N2CCN(S(=O)(=O)c3ccccc3)CC2)cc1)c1ccco1	GAA inh 28µM, GAA spleen mod inconclusive
CN1CCc2cccc3c2[C@H]1Cc1ccc(O)c(O)c1-3	GAA glycogen mod 7.9µM
COc1cccc(CNc2ncc(Br)cc2Br)c1O	GAA glycogen mod 25µM
Cc1ccc([N+](=O)[O-])cc1Nc1nc(N2CCCC2)nc(N2CCCC2)n1	GAA glycogen mod 32µM (no result: GLA spleen mod, GAA inh, GAA spleen mod, GLA inh pH 4.5)
C[C@H](NC(=O)/C(C#N)=C/c1ccc(O)c(O)c1)c1ccccc1	GLA spleen mod inconclusive (no result: GAA inh, GAA glycogen mod)
Cc1ccc(Nc2c(-c3ccc(N4CCOCC4)cc3)nc3ncccn23)c(C)c1	GAA glycogen mod 32µM
O=[N+]([O-])c1ccc(Nc2nc(NCCO)nc(N3CCCC3)n2)cc1	none
Cc1nn(-c2ccccc2)c2[nH]c(=O)c(CNc3ccc(N4CCOCC4)cc3)cc12	GAA glycogen mod 20µM
Oc1ccccc1Nc1nc(NCc2ccco2)c2ccccc2n1	GAA glycogen mod 11µM (no result: GAA inh)
CCCn1cnc2cc(NCc3cccc(OC)c3O)ccc21	GAA glycogen mod 18µM
Cc1ccccc1OCc1ccc(-c2nc(C#N)c(N3CCN(c4cccc(Cl)c4)CC3)o2)o1	none (no result: GLA spleen mod, GAA inh, GAA spleen mod, GLA inh pH 4.5)
Cc1c(NC(=O)Nc2ccc(Cl)cc2Cl)c(=O)n(-c2ccccc2)n1C	none
CC(C)NC(=O)CSc1nc2ccccc2nc1N1CCCCC1	none (no result: GLA spleen mod, GAA inh, GAA spleen mod, GLA inh pH 4.5)
Cc1ccc(NC(=O)Nc2sc(=S)n(C)c2C)cc1	GAA glycogen mod 25µM
Oc1ccc(Nc2nc(NCC3CCCO3)c3ccccc3n2)cc1 (centres undefined)	GAA glycogen mod inconclusive
CNC(=O)CSc1cn(CC(=O)N2CCCCCC2)c2ccccc12	GAA glycogen mod 50µM (no result: GLA spleen mod, GAA inh, GAA spleen mod, GLA inh pH 4.5)
Cc1ccc(-c2cc(C(=O)N3CCN(S(=O)(=O)c4ccc(Br)cc4)CC3)[nH]n2)c(C)c1	none (no result: GLA spleen mod, GAA inh, GAA spleen mod, GLA inh pH 4.5)
CC(=O)NC(=O)Nc1sc(=S)n(C)c1C	GAA glycogen mod inconclusive
NC(=S)N/N=C1/CCSc2ccc3ccccc3c21	GAA glycogen mod 28µM
Oc1ccccc1Nc1nc(NCC2CCCO2)c2ccccc2n1 (centres undefined)	GAA inh inconclusive, GAA glycogen mod 8.8µM
Cc1c(NCc2cc(Cl)ccc2O)c(=O)n(-c2ccccc2)n1C	GAA glycogen mod 13µM
Cc1ccc(NC(=S)NNC(=O)c2cn(C)nc2C)cc1	GAA glycogen mod 28µM
COC(=O)c1[nH]c2cc(OC)c(OC)cc2c1NC(=O)Oc1ccccc1	GAA inh inconclusive, GAA glycogen mod 35µM
Cc1ccc(Nc2c(-c3ccc(N(C)C)cc3)nc3ncccn23)cc1	none
COc1ccc(C(=O)/C=C(\C)Nc2ccc3c(c2)OCO3)cc1	GAA glycogen mod 35µM
COC(=O)c1[nH]c2ccccc2c1NC(=O)Oc1ccccc1	none
CN=c1scc(-c2ccc(F)cc2)n1/N=C/c1ccc(O)c(O)c1	GAA glycogen mod 5.6µM
O=C(O)[C@H](Cc1c[nH]c2ccccc12)N1C(=O)C2=CCCC=C2C1=O	none (no result: GAA inh, GAA glycogen mod, GLA inh pH 4.5)
Cc1nnc(N/N=C/c2c(O)n(-c3cccc(C(F)(F)F)c3)c(=O)c3ccccc23)[nH]c1=O	GAA glycogen mod 25µM
CCOC(=O)CCCCC(=O)c1[nH]c(=O)[nH]c1CSc1nc(-c2ccccc2)c(C#N)c(=O)[nH]1	GAA inh inconclusive, GAA glycogen mod 35µM
COc1ccc(-c2nc(CN3CCC(C(=O)NCCCOC(C)C)CC3)c(C)o2)cc1OC	none (no result: GLA spleen mod, GAA inh, GAA spleen mod, GLA inh pH 4.5)
CCc1ccccc1NC(=O)CN(Cc1ccccc1)S(=O)(=O)c1ccc(Br)cc1	none (no result: GLA spleen mod, GAA inh, GAA spleen mod, GLA inh pH 4.5)
Cc1ccc(-c2cc(C(=O)N3CCN(S(=O)(=O)c4ccc(Br)s4)CC3)[nH]n2)c(C)c1	GAA glycogen mod 8.9µM (no result: GLA spleen mod, GAA inh, GAA spleen mod, GLA inh pH 4.5)
Cc1c(NCc2cc(Cl)cc(Cl)c2O)c(=O)n(-c2ccccc2)n1C	GAA glycogen mod 10µM
Oc1ccc(N2CCN(Cc3nc4ccccc4[nH]3)CC2)cc1	GAA glycogen mod 8.9µM (no result: GLA spleen mod, GAA inh, GAA spleen mod, GLA inh pH 4.5)
COc1ccc(-c2nc3ncccn3c2Nc2ccccc2)cc1	GAA glycogen mod inconclusive
Cc1c(NCc2nc3ccccc3[nH]2)c(=O)n(-c2ccccc2)n1C	GAA glycogen mod 11µM
Cn1c(-c2ccc3c(c2)OCO3)cnc1NCc1cccc(Cl)c1	GAA glycogen mod 18µM
COc1cccc(CNc2ccc(Br)cn2)c1O	GAA glycogen mod inconclusive
Cc1cccc(C)c1Nc1c(-c2ccc(N3CCOCC3)cc2)nc2ncccn12	GAA glycogen mod 20µM!

Screens: PubChem BioAssay, National Center for Advancing Translational Sciences (NCATS)
